Hits are enriched below; roughly 19% of the tested compounds scored in any of these assays.
ELG1 repair inh – inhibitors of ELG1-dependent DNA repair in HEK293T cells. HEK293T ELG1-luciferase reporter, luminescence, 16 h; DNA damage induced by 5-fluorouridine. 330,000 tested, 2.3% active. Potency, µM (highest dose often 46.1 µM), for inactives: at the top dose activity change, negative = inhibition, hits mostly inhibitors; note: potency is the fitted concentration of half-maximal effect; nearly all actives have a fitted effect of over 55% in size
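HEK293T cells expressing luciferase-tagged ELG1 (2,000/well) received 5-Fluorouridine plus compound or DMSO for 16 hr at 37 °C. Luciferase was read by ONE-Glo luminescence after 30 min at room temperature.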
DT40 TDP1 no CPT – qHTS for Inhibitors of human tyrosyl-DNA phosphodiesterase 1 (TDP1): qHTS in cells in absence of CPT. DT40 Tdp1-/- hTDP1 cells, no CPT, ATP luminescence, 48 h. Potency, µM (highest dose often 46.2 µM), for inactives: top-dose activity change, negative = growth inhibition, actives largely listed as inhibitors. 420,000 tested, 15% active. AID 686978, 2013; note: potency is the fitted concentration of half-maximal effect; nearly all actives have a fitted effect of over 55% in size
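Growth kinetics read by CellTiter-Glo luminescence after ≥48 hr at 37 °C. Cells: DT40 Tdp1-/- stably carrying human TDP1, 400 per well, compound exposure in the absence of CPT (DMSO vehicle).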
IL1B secr inh – blocks inflammasome-driven IL-1 beta release. THP-1 LPS/ATP IL-1B secretion, AlphaLISA, 16 h; stronger effect = lower value. activity change, % at 57.5 µM. 360,000 tested, 4.7% active; in the data active = activity change below about -50%; inconclusive = mostly about -30% to -49%
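Secreted IL-1B measured by AlphaLISA bead assay after 16 h compound exposure of THP-1 cells; compounds (final up to 57.5 uM) added 1 h before LPS (250 ng/mL) and ATP (1.25 mM) stimulation; lower signal means less secretion.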
TDP1 cell CPT – growth inhibition of DT40 Tdp1-/-;hTDP1 cells with camptothecin (screen for TDP1 inhibitors) | chicken DT40 Tdp1-/-;hTDP1 cells + 20 nM CPT, ATP luminescence, 48 h | Potency, µM (titrated, usually from 46.2 µM), for inactives: top-dose activity change, negative = growth inhibition, usual class: inhibitors | 420,000 tested, 12% active; note: potency is the fitted concentration of half-maximal effect; nearly all actives have a fitted effect of over 55% in size
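Cell growth measured by CellTiter-Glo luminescence after a minimum 48 h, 37 C compound exposure with 20 nM CPT in Tdp1-knockout DT40 cells stably expressing hTDP1, seeded 400/well; qHTS titration format.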
TDP1 block – TDP1 (human) enzyme inhibition. Q9NUW8. recombinant TDP1, AlphaScreen DNA substrate cleavage. Potency, µM (titrated, usually from 130 µM), inactives show at the top dose activity change, negative = inhibition, usual class: inhibitors. 350,000 tested, 0.28% active. AID 485290; note: potency is the fitted concentration of half-maximal effect; nearly all actives have a fitted effect of over 40% in size
Target sequence (Q9NUW8 whole entry, looked up): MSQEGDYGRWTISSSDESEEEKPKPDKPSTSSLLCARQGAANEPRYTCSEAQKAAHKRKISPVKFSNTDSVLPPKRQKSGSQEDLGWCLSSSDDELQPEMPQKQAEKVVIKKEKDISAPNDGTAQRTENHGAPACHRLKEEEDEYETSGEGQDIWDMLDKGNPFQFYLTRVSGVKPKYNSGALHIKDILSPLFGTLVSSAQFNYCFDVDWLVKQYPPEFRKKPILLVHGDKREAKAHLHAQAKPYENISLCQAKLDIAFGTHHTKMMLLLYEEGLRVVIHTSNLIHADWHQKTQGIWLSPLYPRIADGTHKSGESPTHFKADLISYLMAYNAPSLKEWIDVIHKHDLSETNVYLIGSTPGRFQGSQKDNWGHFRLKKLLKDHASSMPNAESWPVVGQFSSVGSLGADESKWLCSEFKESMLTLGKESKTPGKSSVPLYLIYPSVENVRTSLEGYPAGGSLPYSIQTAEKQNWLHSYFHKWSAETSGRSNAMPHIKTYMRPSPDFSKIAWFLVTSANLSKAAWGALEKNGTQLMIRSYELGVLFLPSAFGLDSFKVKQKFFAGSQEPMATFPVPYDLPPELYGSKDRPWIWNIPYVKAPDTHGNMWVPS
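Compounds were preincubated with Tdp1 (1 nM final) for 15 min at room temperature before substrate (15 nM final) started a 5 min reaction; beads (10 ug/ml final) were then added for 10 min before AlphaScreen detection.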
Giardia kill – kills Giardia lamblia | Giardia lamblia trophozoite viability | activity change, % at 7.66 µM, hits read low | 340,000 tested, 0.15% active | AID 540267; in the data active = activity change below about -80%; inconclusive = between about -30% and that limit;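 note: parasites exposed to compound for two days anaerobically before the ATP read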
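Luminescence from cellular ATP indicates surviving trophozoites (100 cells/well) following 48 hrs anaerobic compound treatment at 37 deg C; signal develops 15-30 min at room temperature.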
Active calls of the source: *; ? = inconclusive; . = no result given; [ ] = another dose, or the depositor's remark. Unless noted, calls come from the whole dose curve; as a rule, active = well fitted curve in the direction sought with a large enough effect; inconclusive = small, poorly fitted or top-dose-only effect, or another doubt; inactive = no such curve, though single readings can be large; an effect the other way counts as inactive or inconclusive. % is set by controls: 0 for no effect and ±100 for the full control effect.

SMILES | ELG1 repair inh | DT40 TDP1 no CPT | IL1B secr inh | TDP1 cell CPT | TDP1 block | Giardia kill
CC(C)C(NC(=O)CCNC(=O)c1ccc([N+](=O)[O-])cc1)c1nc2ccccc2[nH]1 (centres undefined) | 2% | -11% | 11 | -24% | 0% | 14
COc1ccc(OC)c(-c2noc(N3CCN(c4cccc(C(F)(F)F)c4)CC3)n2)c1 | . | ? | . | ? | -6% | .
O=C(NCc1ccccn1)C1CC(c2ccc(Cl)c(Cl)c2)=NO1 (centres undefined) | ? | 21µM* | 33 | ? | 3% | -4
CC[N+]1(C)CCC(=C2c3ccccc3CC(=O)c3sccc32)CC1 (centres undefined) | -2% | -16% | -9 | -19% | 4% | 7
O=c1[nH]c2cc3c(cc2cc1CN(Cc1cccnc1)C(=S)NCc1ccco1)OCCO3 | 9.2µM* | ? | -7 | 15µM* | 0% | 4
C=CCn1c(=O)c(C(=O)NCCc2ccc(Cl)cc2)c(O)c2cc(OC)c(OC)cc21 | 8% | -1% | -11 | -3% | . | 3
O=C1N/C(=C/c2ccsc2)C(=O)N1c1ccccc1 | ? | 13% | -54* | -1% | 6% | -20
CC1(C)Cc2c(c(N3CCOCC3)nc3sc(C(=O)Nc4ccc(Cl)cc4)c(N)c23)CO1 | 0.92µM* | 23µM* | -1 | ? | 2%[0.0935 µM] | 7
COc1cc(C(=O)NCC(c2cccs2)N2CCc3ccccc32)cc(OC)c1OC (centres undefined) | ? | 21µM* | ? | ? | 1% | -4
COc1cccc(N2CCN(Cc3nnnn3C3CCCCC3)CC2)c1 | 3% | -33% | 33 | -24% | 2% | 17
CCCCC/C=C\C/C=C\CCCCCCCCCC(=O)NC(C)C(=O)O (centres undefined) | . | . | . | . | 4% | .
CCn1ccc(=N)cc1 | 5% | 4% | 12 | -18% | -9% | 3
COc1ccc(-c2cc(C(=O)Nc3c(C(=O)c4ccc(C)c(F)c4)oc4ccccc34)no2)cc1 | . | -13% | . | -9% | -1% | .
Cc1cccc(Cc2cnc(N3C(=N)SC(c4ccccc4)C3=O)s2)c1 (centres undefined) | 2% | 26µM* | 29 | 29µM* | 7% | 4
Cc1ccc(NC(=O)c2cc3c(s2)CCCC3)cc1S(=O)(=O)Nc1ccccc1Cl | 23µM* | 23µM* | 92 | 16µM* | 1% | 1
C=CCNc1nc(C(=O)OCC(=O)NCc2ccccc2OC)cs1 | 2% | -6% | 7 | -2% | . | -2
CC(C)c1cc(C(=O)OCC(=O)NC2CC2)c(O)c(C(C)C)c1 | . | ? | 9 | ? | . | .
CCOc1ccc(N(C(C)C(=O)N2CCCCCC2)S(C)(=O)=O)cc1 (centres undefined) | -19% | ? | 2 | ? | 1% | 3
CCOC(=O)c1c(C)[nH]c(C(=O)OCC(=O)Nc2cc(C)c(Cl)cc2OC)c1C | ? | 4.6µM* | 70 | 3.7µM* | 1% | -4
Cc1ccc(Cl)cc1NC(=O)CC(O)(C(F)(F)F)C(F)(F)F | -17% | ? | -83* | 18µM* | -8% | 21
CCOC(=O)c1noc2ncnc(N3CCN(c4cccc(C(F)(F)F)c4)CC3)c12 | . | 13µM* | . | 16µM* | 5% | .
COc1ccccc1C1CCN(C(=O)c2ccc(Cl)cc2)CC1 | ? | -15% | -8 | -26% | . | 0
Cc1ccc(S(=O)(=O)NCCC(=O)N2CCCCCCC2)cc1C | -8% | 1% | -2 | 12% | 0% | 2
CS(=O)(=O)c1ccc(C(=O)OCC(=O)N2CCCC2)cc1[N+](=O)[O-] | . | 4µM* | . | 5µM* | 1% | -18
O=C(Cc1ccc(NC2=NC3CS(=O)(=O)CC3S2)cc1)N1CCN(c2ccc(F)cc2)CC1 (centres undefined) | 13% | 0% | -1 | 2% | . | -2

Compound activity as filed in PubChem.
